In PubChem BioAssay:
Active and inactive are the calls of the source.

Tests used:
[1] = test system: PRMT1 (protein arginine N-methyltransferase 1); experiment: PRMT1 binders on small-molecule microarrays, primary screen, biochemical, small-molecule microarray, 635 nm fluorescence (AID 1088); conditions: small-molecule microarray binding, higher = more signal;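 note: binding of Prmt1 protein to compounds spotted on small-molecule microarray slides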
[2] = yeast growth modulation, basal conditions, primary screen, YJM789 clinical isolate, OD600, 24 h (AID 1089);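 note: growth of clinical yeast isolate S. cerevisiae YJM 789 seeded 1000 cells per well; test concentration not given here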; conditions: S. cerevisiae YJM789 growth, higher = more signal, called active from +8 up or from −8 down
[3] = fission yeast growth modulation, primary screen, strain 972, OD600, 24 h, no modulator (AID 1090);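 note: basal condition with compound alone and no growth modifier present; test concentration not given here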; conditions: S. pombe 972 growth, higher = more signal, called active from +8 up or from −8 down
[4] = S. cerevisiae growth modulation with rapamycin, primary screen, strain BY4716, OD600, 96 h (AID 1091); conditions: higher = more signal, called active from +8 up or from −8 down; note: test concentration not given here
[5] = target: Torsin-1A-interacting protein 2 (Homo sapiens) (UniProt Q8NFQ8); experiment: LULL1 binders on small-molecule microarray, primary screen, cell lysate, human LULL1 lysate, 635/667 nm fluorescence (AID 1092); conditions: hLULL1 lysate binding, 635 nm fluorescence, higher = more signal;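 note: probe is lysate of COS7 cells overexpressing human LULL1; score merges per-feature 667 nm fluorescence with signal-to-noise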
[6] = E. coli growth modulation, two-sided OD650, primary screen, E. coli filamentation project, strain DRC41, 24 h (AID 1093); conditions: OD650, 24 h, higher = more signal, called active from +8 up or from −8 down;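 note: MC1000 strain lacking acrAB efflux and sulA so SOS filamentation is blocked; test concentration not given here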
[7] = small-molecule microarray binders of probe aLefty2, primary screen, biochemical, biotinylated probe, 635/667 nm fluorescence (AID 1094); conditions: higher = more signal;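 note: score merges spot fluorescence near 667 nm with spot signal-to-noise ratio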
[8] = test system: Noggin (protein binding on small-molecule microarray); experiment: Noggin binders on small-molecule microarray, primary screen, biochemical, 635/667 nm fluorescence (AID 1095); conditions: 635 nm fluorescence, higher = more signal;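 note: score merges 667 nm feature fluorescence with signal to noise over triplicate slides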
[9] = target: Neurogenic locus notch homolog protein 3 (Homo sapiens) (UniProt Q9UM47); experiment: NOTCH3 binders on small-molecule microarray, primary screen, biochemical, 635/667 nm fluorescence (AID 1096); conditions: NOTCH3 binding, 635 nm fluorescence, higher = more signal
[10] = small-molecule microarray binders of probe aEGFR, primary screen, biochemical, biotinylated probe, 635/667 nm fluorescence (AID 1097); conditions: higher = more signal;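 note: probe is a biotinylated anti-EGFR antibody binding compounds printed on slides; score combines fluorescence near 667 nm and signal to noise of each spot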
[11] = test system: Plasmodium falciparum Sir2 (PF13_0152, Sir2A); experiment: pfSir2 binders on small-molecule microarrays, primary screen, biochemical, small-molecule microarray, 635 nm fluorescence (AID 1098); conditions: small-molecule microarray binding, fluorescence 635 nm; higher = more signal;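 note: score merges spot fluorescence intensity with its signal-to-noise ratio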
[12] = small-molecule microarray binders of probe aDKK1, primary screen, biochemical, biotinylated probe, 635/667 nm fluorescence (AID 1099); conditions: higher = more signal;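 note: score merges 667nm spot fluorescence with signal to noise across triplicate slides; reference of the scale not given here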
[13] = small-molecule microarray binders of probe aCHRDL2, primary screen, biochemical, biotinylated probe, 635/667 nm fluorescence (AID 1100); conditions: higher = more signal
[14] = splicing luciferase reporter signal modulators, primary screen, spliceosome inhibition project, cell-based, HEK293, splice +/- reporter (AID 1101); conditions: luminescence, 24 h, higher = more signal, called active from +8 up or from −8 down;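 note: HEK293 cells carrying a splicing-competent luciferase reporter gene; test concentration not given here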
[15] = target: Fibroblast growth factor 10 (Homo sapiens) (UniProt O15520); experiment: FGF10 binders on small-molecule microarrays, primary screen, biochemical, small-molecule microarray, 635 nm fluorescence (AID 1102); conditions: FGF10 binding, fluorescence 635 nm, higher = more signal
[16] = test system: glycogen synthase kinase-3 (GSK3A per assay name; protocol says GSK3B); experiment: GSK3 binders on small-molecule microarrays, primary screen, biochemical, small-molecule microarray, 635 nm fluorescence, GSK3A (AID 1103); conditions: small-molecule microarray binding, fluorescence 635 nm; higher = more signal; note: the record names both GSK3A and GSK3B
[17] = target: Epidermal growth factor receptor (Homo sapiens) (UniProt P00533); experiment: EGFR binders on small-molecule microarrays, primary screen, biochemical, small-molecule microarray, 635 nm fluorescence (AID 1104); conditions: EGFR binding, higher = more signal;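 note: score merges 667 nm emission intensity with spot signal to noise over triplicate slides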
[18] = target: Follistatin-related protein 3 (Homo sapiens) (UniProt O95633); experiment: FSTL3 binders on small-molecule microarrays, primary screen, biochemical, small-molecule microarray, 635 nm fluorescence (AID 1105); conditions: FSTL3 binding, higher = more signal;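 note: score merges emission near 667 nm and signal to noise per printed spot across three slides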
[19] = target: Dickkopf-related protein 1 (Homo sapiens) (UniProt O94907); experiment: DKK1 binders on small-molecule microarrays, primary screen, biochemical, small-molecule microarray, 635 nm fluorescence scan (AID 1106); conditions: DKK1 binding, higher = more signal;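 note: score merges emission near 667 nm with signal to noise over three replicate slides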
[20] = test system: Inhibin beta A chain (activin A); experiment: INHBA (activin A) binders on microarrays, primary screen, biochemical, small-molecule microarray, 635 nm fluorescence scan (AID 1107); conditions: small-molecule microarray binding, higher = more signal;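 note: mouse activin A protein probed at 4.33 µg/mL on printed slides; score merges bound-protein fluorescence near 667 nm with spot signal-to-noise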

Sequence of Follistatin-related protein 3 (Homo sapiens) (O95633 whole entry, looked up): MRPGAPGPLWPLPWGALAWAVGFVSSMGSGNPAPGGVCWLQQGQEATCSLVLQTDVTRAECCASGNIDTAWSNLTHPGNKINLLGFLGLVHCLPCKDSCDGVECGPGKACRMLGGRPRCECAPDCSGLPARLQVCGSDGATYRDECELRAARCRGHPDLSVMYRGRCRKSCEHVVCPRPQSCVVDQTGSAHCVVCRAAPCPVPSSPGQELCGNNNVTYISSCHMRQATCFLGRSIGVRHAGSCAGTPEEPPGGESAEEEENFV
Sequence of Epidermal growth factor receptor (Homo sapiens) (P00533 whole entry, looked up): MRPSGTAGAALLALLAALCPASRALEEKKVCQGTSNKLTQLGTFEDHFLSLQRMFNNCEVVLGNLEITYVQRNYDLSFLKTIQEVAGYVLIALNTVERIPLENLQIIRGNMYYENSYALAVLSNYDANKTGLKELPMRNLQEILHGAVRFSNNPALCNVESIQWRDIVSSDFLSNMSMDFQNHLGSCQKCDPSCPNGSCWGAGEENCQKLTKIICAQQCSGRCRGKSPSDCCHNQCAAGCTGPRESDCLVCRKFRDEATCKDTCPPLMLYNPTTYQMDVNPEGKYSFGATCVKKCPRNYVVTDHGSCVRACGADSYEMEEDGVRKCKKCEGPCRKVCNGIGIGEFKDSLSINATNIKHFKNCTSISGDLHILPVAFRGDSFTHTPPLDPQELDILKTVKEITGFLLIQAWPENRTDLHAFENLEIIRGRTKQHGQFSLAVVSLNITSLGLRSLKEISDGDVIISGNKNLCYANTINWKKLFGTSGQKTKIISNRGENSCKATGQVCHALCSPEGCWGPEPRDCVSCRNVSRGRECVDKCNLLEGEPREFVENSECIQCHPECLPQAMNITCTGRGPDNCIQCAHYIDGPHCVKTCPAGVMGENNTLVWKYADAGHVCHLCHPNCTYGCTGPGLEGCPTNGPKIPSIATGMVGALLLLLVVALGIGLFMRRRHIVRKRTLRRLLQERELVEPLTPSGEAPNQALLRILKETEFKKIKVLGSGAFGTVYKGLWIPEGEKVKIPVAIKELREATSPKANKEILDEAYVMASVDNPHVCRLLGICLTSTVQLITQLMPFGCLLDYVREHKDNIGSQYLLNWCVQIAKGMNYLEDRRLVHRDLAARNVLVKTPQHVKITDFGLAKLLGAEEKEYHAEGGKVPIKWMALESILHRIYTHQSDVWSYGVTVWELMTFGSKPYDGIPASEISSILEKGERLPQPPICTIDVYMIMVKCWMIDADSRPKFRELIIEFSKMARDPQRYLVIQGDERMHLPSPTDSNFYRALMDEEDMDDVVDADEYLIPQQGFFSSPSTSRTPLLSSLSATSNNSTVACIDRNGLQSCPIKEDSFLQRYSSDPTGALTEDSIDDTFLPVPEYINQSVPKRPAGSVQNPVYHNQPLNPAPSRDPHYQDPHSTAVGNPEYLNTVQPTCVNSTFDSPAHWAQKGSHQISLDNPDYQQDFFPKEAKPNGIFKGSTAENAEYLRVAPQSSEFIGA
Sequence of Torsin-1A-interacting protein 2 (Homo sapiens) (Q8NFQ8 whole entry, looked up): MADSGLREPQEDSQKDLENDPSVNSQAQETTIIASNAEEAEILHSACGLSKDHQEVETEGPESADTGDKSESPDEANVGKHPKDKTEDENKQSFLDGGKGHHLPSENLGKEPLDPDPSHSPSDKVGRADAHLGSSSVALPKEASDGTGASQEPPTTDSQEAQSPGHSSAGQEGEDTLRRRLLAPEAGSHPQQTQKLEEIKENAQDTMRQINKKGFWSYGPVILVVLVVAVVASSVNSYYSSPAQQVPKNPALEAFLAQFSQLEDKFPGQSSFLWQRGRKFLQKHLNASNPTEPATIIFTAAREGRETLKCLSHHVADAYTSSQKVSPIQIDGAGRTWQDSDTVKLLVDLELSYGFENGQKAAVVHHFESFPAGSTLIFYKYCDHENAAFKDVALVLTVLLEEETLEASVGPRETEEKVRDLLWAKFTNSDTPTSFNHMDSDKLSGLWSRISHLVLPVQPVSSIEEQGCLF
Sequence of Fibroblast growth factor 10 (Homo sapiens) (O15520 whole entry, looked up): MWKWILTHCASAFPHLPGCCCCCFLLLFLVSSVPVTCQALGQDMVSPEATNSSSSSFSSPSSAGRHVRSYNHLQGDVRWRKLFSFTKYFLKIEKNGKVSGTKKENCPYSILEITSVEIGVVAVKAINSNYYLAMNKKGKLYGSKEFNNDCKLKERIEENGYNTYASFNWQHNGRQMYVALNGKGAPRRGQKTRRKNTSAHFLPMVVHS
Sequence of Neurogenic locus notch homolog protein 3 (Homo sapiens) (Q9UM47 whole entry, looked up): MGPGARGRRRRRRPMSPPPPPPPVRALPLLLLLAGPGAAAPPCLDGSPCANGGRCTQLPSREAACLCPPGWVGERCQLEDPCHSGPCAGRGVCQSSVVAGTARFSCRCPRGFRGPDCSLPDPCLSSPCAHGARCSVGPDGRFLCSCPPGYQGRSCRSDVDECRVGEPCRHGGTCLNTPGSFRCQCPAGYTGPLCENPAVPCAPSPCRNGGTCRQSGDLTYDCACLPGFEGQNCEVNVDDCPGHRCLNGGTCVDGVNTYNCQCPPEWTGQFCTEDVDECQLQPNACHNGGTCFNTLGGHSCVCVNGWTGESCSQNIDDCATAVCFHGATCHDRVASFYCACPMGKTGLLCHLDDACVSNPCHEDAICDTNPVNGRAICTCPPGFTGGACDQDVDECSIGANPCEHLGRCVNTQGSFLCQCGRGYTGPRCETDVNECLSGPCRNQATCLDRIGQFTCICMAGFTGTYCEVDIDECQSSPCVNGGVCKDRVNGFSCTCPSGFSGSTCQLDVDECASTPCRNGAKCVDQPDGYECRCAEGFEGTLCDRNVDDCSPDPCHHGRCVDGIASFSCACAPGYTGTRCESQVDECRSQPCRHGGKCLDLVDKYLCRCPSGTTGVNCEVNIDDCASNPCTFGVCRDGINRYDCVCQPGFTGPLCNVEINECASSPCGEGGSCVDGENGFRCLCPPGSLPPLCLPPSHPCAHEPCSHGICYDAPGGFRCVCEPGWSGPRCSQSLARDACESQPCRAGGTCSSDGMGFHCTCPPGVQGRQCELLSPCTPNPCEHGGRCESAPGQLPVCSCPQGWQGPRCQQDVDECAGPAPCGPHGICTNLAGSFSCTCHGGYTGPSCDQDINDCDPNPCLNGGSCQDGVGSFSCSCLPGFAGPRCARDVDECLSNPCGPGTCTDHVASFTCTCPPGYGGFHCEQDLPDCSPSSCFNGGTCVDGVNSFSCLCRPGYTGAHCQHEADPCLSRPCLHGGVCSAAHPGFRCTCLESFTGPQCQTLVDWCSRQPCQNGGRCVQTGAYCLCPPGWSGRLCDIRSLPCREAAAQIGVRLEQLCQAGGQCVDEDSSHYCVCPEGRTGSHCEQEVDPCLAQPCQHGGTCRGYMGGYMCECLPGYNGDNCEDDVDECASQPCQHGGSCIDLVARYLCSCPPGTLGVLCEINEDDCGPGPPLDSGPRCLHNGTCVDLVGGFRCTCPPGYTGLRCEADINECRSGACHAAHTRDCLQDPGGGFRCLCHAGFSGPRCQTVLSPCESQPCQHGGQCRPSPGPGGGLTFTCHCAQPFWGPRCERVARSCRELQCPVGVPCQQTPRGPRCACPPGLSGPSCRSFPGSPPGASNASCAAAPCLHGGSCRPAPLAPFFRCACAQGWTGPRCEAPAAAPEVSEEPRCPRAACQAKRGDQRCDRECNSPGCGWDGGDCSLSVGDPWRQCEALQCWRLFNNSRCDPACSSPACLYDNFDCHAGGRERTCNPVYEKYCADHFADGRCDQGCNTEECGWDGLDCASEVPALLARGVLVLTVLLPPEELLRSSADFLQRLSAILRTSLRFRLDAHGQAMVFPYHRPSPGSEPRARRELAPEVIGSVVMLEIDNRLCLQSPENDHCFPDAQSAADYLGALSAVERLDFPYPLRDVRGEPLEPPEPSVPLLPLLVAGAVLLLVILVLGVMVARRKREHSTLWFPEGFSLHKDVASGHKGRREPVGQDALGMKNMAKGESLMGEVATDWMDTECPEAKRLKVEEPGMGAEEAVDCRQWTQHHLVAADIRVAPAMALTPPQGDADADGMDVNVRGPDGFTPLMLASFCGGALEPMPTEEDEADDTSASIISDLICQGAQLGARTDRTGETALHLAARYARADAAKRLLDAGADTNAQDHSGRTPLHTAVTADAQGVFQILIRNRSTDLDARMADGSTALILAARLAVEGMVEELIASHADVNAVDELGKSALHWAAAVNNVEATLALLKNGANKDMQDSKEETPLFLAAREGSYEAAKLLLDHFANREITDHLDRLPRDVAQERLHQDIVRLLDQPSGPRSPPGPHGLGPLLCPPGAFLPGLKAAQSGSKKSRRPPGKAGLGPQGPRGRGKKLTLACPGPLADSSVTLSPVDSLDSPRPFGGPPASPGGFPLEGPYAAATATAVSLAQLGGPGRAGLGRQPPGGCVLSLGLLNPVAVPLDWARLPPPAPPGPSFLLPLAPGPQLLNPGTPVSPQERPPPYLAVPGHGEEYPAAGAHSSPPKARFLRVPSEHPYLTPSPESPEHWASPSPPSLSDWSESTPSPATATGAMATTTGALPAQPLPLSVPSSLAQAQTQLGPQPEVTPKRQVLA
Sequence of Dickkopf-related protein 1 (Homo sapiens) (O94907 whole entry, looked up): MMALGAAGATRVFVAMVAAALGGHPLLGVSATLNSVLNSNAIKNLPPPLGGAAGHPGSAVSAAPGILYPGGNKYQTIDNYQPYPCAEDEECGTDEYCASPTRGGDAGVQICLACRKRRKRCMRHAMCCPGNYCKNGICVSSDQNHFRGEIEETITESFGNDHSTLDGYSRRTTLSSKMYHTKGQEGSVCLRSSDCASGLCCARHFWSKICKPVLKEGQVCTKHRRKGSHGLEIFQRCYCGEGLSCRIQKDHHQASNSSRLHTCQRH

Question: Which composite z-score [1] does the source give for `COC(=O)C[C@H]1O[C@]2(C(=O)N(Cc3ccccc3)c3ccc(I)cc32)[C@@H](C)[C@@H]1[Si](C)(C)c1ccc(OC)cc1` here?
Answer: The composite z-score was -0.949.

Question: What about the z-score [2] of the same molecule?
Answer: Its z-score is 0.595 (inactive).

Question: What about the z-score [3] of the same molecule?
Answer: Its z-score is 0.676 (inactive).

Question: And the z-score [4]?
Answer: Its z-score is 1.58 (inactive).

Question: And the composite z-score [5]?
Answer: Its composite z-score is -0.484.

Question: What about the z-score [6] of the same molecule?
Answer: The z-score was -0.556 (inactive).

Question: What about the composite z-score [7] of the same molecule?
Answer: Its composite z-score is -0.0561.

Question: And the composite z-score [8]?
Answer: The composite z-score was -0.598.

Question: What about the composite z-score [9] of the same molecule?
Answer: The composite z-score was -0.625.

Question: What about the composite z-score [10] of the same molecule?
Answer: Its composite z-score is -0.101.

Question: What about the composite z-score [11] of the same molecule?
Answer: The composite z-score was -0.237.

Question: What about the composite z-score [12] of the same molecule?
Answer: Its composite z-score is 0.19.

Question: And the composite z-score [13]?
Answer: The composite z-score was 0.533.

Question: And the z-score [14]?
Answer: Its z-score is -0.853 (inactive).

Question: What about the composite z-score [15] of the same molecule?
Answer: The composite z-score was 0.0095.

Question: And the composite z-score [16]?
Answer: Its composite z-score is -1.19.

Question: What about the composite z-score [17] of the same molecule?
Answer: Its composite z-score is -0.398.

Question: What about the composite z-score [18] of the same molecule?
Answer: Its composite z-score is -0.192.

Question: And the composite z-score [19]?
Answer: Its composite z-score is -0.524.

Question: What about the composite z-score [20] of the same molecule?
Answer: Its composite z-score is 0.413.

Question: With `CO[C@@H]1COC(=O)[C@H](C)NC(=O)CC=C[C@@H](C)[C@H](OC)COC(=O)[C@H](C)NC(=O)CC=C[C@H]1C` as the molecule, how does the composite z-score [1] read?
Answer: Its composite z-score is 0.0529.

Question: And the z-score [2]?
Answer: The z-score was 0.611 (inactive).

Question: And the z-score [3]?
Answer: Its z-score is -0.76 (inactive).

Question: And the z-score [4]?
Answer: The z-score was 0.0943 (inactive).

Question: And the composite z-score [5]?
Answer: Its composite z-score is -0.391.

Question: What about the z-score [6] of the same molecule?
Answer: Its z-score is 0.485 (inactive).

Question: What about the composite z-score [7] of the same molecule?
Answer: Its composite z-score is -0.137.

Question: What about the composite z-score [8] of the same molecule?
Answer: The composite z-score was 0.705.

Question: What about the composite z-score [9] of the same molecule?
Answer: Its composite z-score is 0.546.

Question: What about the composite z-score [10] of the same molecule?
Answer: Its composite z-score is -0.121.

Question: And the composite z-score [11]?
Answer: Its composite z-score is 0.343.

Question: What about the composite z-score [12] of the same molecule?
Answer: The composite z-score was -0.58.

Question: What about the composite z-score [13] of the same molecule?
Answer: Its composite z-score is -0.717.

Question: What about the z-score [14] of the same molecule?
Answer: Its z-score is -0.415 (inactive).

Question: What about the composite z-score [15] of the same molecule?
Answer: The composite z-score was 0.43.

Question: What about the composite z-score [16] of the same molecule?
Answer: The composite z-score was 0.57.

Question: What about the composite z-score [17] of the same molecule?
Answer: The composite z-score was 0.55.

Question: And the composite z-score [18]?
Answer: Its composite z-score is 0.66.

Question: What about the composite z-score [19] of the same molecule?
Answer: The composite z-score was 0.503.

Question: And the composite z-score [20]?
Answer: Its composite z-score is 0.136.

Question: Which composite z-score [1] does the source give for `CO[C@@H]1COC(=O)CC=C[C@H](C)COC(=O)[C@H](Cc2ccccc2)NC(=O)CC=C[C@H]1C` here?
Answer: The composite z-score was 1.48.

Question: What about the z-score [2] of the same molecule?
Answer: Its z-score is -0.346 (inactive).

Question: And the z-score [3]?
Answer: Its z-score is -0.867 (inactive).

Question: What about the z-score [4] of the same molecule?
Answer: The z-score was -1.61 (inactive).

Question: What about the composite z-score [5] of the same molecule?
Answer: The composite z-score was -0.844.

Question: And the z-score [6]?
Answer: Its z-score is -0.0298 (inactive).

Question: And the composite z-score [7]?
Answer: The composite z-score was -0.399.

Question: And the composite z-score [8]?
Answer: The composite z-score was 1.6.

Question: And the composite z-score [9]?
Answer: Its composite z-score is 0.202.

Question: What about the composite z-score [10] of the same molecule?
Answer: The composite z-score was -0.0773.

Question: And the composite z-score [11]?
Answer: The composite z-score was 0.534.

Question: And the composite z-score [12]?
Answer: The composite z-score was -1.19.

Question: What about the composite z-score [13] of the same molecule?
Answer: The composite z-score was -1.74.

Question: And the z-score [14]?
Answer: The z-score was -0.912 (inactive).

Question: What about the composite z-score [15] of the same molecule?
Answer: Its composite z-score is 0.472.

Question: And the composite z-score [16]?
Answer: Its composite z-score is 0.622.

Question: What about the composite z-score [17] of the same molecule?
Answer: Its composite z-score is 1.03.

Question: What about the composite z-score [18] of the same molecule?
Answer: The composite z-score was 1.25.

Question: And the composite z-score [19]?
Answer: The composite z-score was 2.22.

Question: And the composite z-score [20]?
Answer: Its composite z-score is 1.36.

Question: For `CCN1C(C)=C(C(=O)OC)[C@@H](c2ccccc2)N2C(=O)[C@](O)(C(=O)OC)[C@@H](c3ccccc3)C(C(=O)c3ccccc3)=C12`, which composite z-score [1] is on record?
Answer: The composite z-score was 0.481.

Question: What about the z-score [2] of the same molecule?
Answer: The z-score was -0.59 (inactive).

Question: What about the z-score [3] of the same molecule?
Answer: The z-score was -4.98 (inactive).

Question: What about the z-score [4] of the same molecule?
Answer: Its z-score is -0.714 (inactive).

Question: And the composite z-score [5]?
Answer: The composite z-score was 1.41.

Question: And the z-score [6]?
Answer: The z-score was 1.43 (inactive).

Question: What about the composite z-score [7] of the same molecule?
Answer: The composite z-score was -0.132.

Question: What about the composite z-score [8] of the same molecule?
Answer: The composite z-score was 0.416.

Question: And the composite z-score [9]?
Answer: The composite z-score was 0.685.

Question: What about the composite z-score [10] of the same molecule?
Answer: The composite z-score was 0.0255.

Question: And the composite z-score [11]?
Answer: The composite z-score was 0.689.

Question: What about the composite z-score [12] of the same molecule?
Answer: The composite z-score was 0.0153.

Question: What about the composite z-score [13] of the same molecule?
Answer: Its composite z-score is -0.396.

Question: And the z-score [14]?
Answer: Its z-score is -2.45 (inactive).

Question: What about the composite z-score [15] of the same molecule?
Answer: Its composite z-score is 0.436.

Question: And the composite z-score [16]?
Answer: Its composite z-score is 0.779.

Question: And the composite z-score [17]?
Answer: Its composite z-score is 0.385.

Question: And the composite z-score [18]?
Answer: The composite z-score was 0.363.

Question: And the composite z-score [19]?
Answer: The composite z-score was 0.812.

Question: And the composite z-score [20]?
Answer: The composite z-score was -0.411.

Question: Which results are given for `CC(=O)NCCCC[C@@H]1NC(=O)[C@H]2C[C@@H](C(=O)NCCCCCCN(C)C)[C@@H](c3cccc(OCCO)c3)N2C1=O`?
Answer: composite z-score [1]: 1.53; z-score [2]: -1.05 (inactive); z-score [3]: -0.36 (inactive); z-score [4]: -0.391 (inactive); composite z-score [5]: 3.07; z-score [6]: 0.0161 (inactive); composite z-score [7]: 0.536; composite z-score [8]: 1.87; composite z-score [9]: 1.02; composite z-score [10]: 0.539; composite z-score [11]: 1.5; composite z-score [12]: 0.822; composite z-score [13]: 0.649; z-score [14]: 0.567 (inactive); composite z-score [15]: 1.39; composite z-score [16]: 1.36; composite z-score [17]: 1.64; composite z-score [18]: 1.1; composite z-score [19]: 1.77; composite z-score [20]: 0.298
